# Assay results as given in article PMC7862700, “An all-to-all approach to the identification of sequence-specific readers for epigenetic DNA modifications on cytosine”.
# Experiments:
# Assay in all cases: DAPPL (digital affinity profiling via proximity ligation, sequencing); 10 mM Tris-HCl pH 7.5, 50 mM NaCl, 1 mM DTT, 4% glycerol, room temperature, 30 min; GST-TFs on glutathione beads, 16-mer random dsDNA library, 0.1% formaldehyde crosslink after washing; high values mean tight binding
# FLI1 = biological target: T1, FLI1 (Homo sapiens, UniProt Q01543 1-452); settings: protein: recombinant; tags: N-terminal GST; dsDNA, one strand shown
# T1 sequence: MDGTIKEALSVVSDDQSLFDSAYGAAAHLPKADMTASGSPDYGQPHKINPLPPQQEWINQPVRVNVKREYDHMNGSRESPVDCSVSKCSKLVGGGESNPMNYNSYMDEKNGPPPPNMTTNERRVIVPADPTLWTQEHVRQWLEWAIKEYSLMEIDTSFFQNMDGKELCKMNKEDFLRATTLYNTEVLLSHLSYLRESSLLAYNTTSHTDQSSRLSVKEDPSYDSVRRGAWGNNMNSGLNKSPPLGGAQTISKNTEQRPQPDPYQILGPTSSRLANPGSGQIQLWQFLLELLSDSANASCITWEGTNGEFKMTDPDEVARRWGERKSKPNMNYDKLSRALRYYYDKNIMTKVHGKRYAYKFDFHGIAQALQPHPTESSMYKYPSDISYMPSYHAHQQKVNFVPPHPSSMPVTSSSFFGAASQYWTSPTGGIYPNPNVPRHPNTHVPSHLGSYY
# In short: (§1)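 Binding signal is defined as a hexamer's read frequency for one factor over its frequency for the tag-only sample. To obtain reads, GST-fused human transcription factors were expressed in yeast, captured on glutathione beads, barcoded with DNA and pooled with that sample. Pools met 200 nmole of a 16-mer random double-stranded DNA library in Tris/NaCl/DTT/glycerol buffer for 30 min at room temperature before washing, 0.1% formaldehyde crosslinking, proximity ligation (BsaI/T4 ligase, 1 h, 37 °C), PCR and Illumina NextSeq500 sequencing.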
# ELK1 = biological target: T2, ELK1 (Homo sapiens, UniProt P19419 1-428); settings: protein: recombinant; tags: N-terminal GST; dsDNA, one strand shown
# T2 sequence: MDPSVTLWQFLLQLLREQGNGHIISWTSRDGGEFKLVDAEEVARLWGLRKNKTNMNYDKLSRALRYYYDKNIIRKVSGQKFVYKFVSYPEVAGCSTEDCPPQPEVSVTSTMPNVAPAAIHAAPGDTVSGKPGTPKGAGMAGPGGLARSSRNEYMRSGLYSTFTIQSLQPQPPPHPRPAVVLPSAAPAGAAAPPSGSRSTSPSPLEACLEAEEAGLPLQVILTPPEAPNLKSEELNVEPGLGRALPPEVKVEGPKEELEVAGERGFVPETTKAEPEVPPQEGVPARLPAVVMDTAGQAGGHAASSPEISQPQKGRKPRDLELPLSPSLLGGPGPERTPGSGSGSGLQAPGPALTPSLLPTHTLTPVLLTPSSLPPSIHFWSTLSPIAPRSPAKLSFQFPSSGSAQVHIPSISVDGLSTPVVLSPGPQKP
# In short: as §1
# GABPA = biological target: T3, GABPA (Homo sapiens, UniProt Q06546 1-454); settings: protein: recombinant; tags: N-terminal GST; dsDNA, one strand shown
# T3 sequence: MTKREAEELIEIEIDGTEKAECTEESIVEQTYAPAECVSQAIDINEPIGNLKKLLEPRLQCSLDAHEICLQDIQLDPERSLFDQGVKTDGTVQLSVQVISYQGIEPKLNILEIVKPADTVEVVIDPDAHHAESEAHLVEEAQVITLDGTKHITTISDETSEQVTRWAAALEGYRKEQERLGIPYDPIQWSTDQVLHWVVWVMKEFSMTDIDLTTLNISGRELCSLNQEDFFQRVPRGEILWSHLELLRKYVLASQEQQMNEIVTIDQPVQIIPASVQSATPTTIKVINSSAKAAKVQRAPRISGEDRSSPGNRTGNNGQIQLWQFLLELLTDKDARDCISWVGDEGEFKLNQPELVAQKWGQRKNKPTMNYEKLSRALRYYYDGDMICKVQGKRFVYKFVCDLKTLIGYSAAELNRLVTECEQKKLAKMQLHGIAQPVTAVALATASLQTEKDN
# In short: as §1
# ERG = biological target: T4, ERG (Homo sapiens, UniProt P11308 1-479); settings: protein: recombinant; tags: N-terminal GST; dsDNA, one strand shown
# T4 sequence: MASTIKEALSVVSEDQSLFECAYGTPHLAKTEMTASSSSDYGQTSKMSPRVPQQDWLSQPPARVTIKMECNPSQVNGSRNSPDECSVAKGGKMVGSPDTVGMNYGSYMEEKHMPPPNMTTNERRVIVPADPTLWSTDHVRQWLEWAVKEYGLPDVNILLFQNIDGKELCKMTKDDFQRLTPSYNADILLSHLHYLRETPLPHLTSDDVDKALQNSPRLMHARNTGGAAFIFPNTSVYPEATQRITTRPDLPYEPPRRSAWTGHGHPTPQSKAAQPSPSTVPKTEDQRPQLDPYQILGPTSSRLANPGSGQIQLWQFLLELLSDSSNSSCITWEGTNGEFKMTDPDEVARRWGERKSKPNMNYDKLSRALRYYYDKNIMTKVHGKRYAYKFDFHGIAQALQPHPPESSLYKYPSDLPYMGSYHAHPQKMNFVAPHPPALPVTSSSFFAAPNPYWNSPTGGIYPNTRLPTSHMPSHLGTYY
# In short: as §1
# ELF1 = ELF1 (Homo sapiens, UniProt P32519 1-619); settings: protein: recombinant; tags: N-terminal GST; dsDNA, one strand shown
# Sequence of ELF1 (P32519 whole entry): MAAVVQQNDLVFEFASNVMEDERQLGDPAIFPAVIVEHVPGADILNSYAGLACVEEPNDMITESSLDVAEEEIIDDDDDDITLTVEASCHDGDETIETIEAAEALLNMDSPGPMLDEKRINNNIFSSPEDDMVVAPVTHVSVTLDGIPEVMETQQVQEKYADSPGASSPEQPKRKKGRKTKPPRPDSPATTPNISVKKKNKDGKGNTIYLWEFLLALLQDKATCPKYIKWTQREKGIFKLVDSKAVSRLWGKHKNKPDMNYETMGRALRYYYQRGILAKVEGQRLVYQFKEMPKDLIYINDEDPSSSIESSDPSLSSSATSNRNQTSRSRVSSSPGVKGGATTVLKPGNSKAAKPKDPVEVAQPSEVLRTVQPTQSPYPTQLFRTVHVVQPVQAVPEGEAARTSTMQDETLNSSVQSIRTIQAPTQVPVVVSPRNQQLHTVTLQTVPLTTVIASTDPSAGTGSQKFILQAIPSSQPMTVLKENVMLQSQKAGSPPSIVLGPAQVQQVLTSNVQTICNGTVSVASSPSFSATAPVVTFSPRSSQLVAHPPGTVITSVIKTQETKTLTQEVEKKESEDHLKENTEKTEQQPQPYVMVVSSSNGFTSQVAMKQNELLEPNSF
# In short: as §1
# EHF = biological target: T5, EHF (Homo sapiens, UniProt Q9NZC4 1-300); settings: protein: recombinant; tags: N-terminal GST; dsDNA, one strand shown
# T5 sequence: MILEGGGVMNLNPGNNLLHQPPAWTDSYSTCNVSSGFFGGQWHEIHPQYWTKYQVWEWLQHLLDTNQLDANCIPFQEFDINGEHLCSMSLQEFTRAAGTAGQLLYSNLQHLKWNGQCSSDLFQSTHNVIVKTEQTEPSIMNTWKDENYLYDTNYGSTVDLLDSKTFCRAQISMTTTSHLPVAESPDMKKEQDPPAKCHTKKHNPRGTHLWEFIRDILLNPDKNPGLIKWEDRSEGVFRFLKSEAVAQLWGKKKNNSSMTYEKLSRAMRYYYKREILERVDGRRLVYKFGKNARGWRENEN
# In short: as §1
# SPI1 = SPI1 (Homo sapiens, UniProt P17947 1-270); settings: protein: recombinant; tags: N-terminal GST; dsDNA, one strand shown
# In short: as §1
# SPIB = SPIB (Homo sapiens, UniProt Q01892 1-262); settings: protein: recombinant; tags: N-terminal GST; dsDNA, one strand shown
# Sequence of SPIB (Q01892 whole entry): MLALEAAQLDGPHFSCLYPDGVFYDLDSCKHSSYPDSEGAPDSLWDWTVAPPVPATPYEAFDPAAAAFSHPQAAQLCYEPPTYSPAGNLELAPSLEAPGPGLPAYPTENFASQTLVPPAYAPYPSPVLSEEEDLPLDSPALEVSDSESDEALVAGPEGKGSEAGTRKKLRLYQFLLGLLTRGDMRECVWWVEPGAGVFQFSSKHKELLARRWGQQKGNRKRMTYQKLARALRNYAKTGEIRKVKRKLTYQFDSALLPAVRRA
# In short: as §1
# ELK3 = biological target: T6, ELK3 (Homo sapiens, UniProt P41970 1-407); settings: protein: recombinant; tags: N-terminal GST; dsDNA, one strand shown
# T6 sequence: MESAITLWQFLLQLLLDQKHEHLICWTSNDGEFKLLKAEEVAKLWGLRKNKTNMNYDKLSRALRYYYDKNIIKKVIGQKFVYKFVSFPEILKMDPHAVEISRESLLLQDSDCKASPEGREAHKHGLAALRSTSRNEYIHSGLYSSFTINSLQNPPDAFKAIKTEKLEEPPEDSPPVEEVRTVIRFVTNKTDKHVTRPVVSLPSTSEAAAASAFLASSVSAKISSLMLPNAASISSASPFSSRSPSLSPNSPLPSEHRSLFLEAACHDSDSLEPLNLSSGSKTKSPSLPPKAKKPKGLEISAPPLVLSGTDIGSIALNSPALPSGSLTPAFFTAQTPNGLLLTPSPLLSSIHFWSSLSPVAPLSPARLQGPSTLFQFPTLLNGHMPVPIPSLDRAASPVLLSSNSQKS
# In short: as §1
# FEV = biological target: T7, FEV (Homo sapiens, UniProt Q99581 1-238); settings: protein: recombinant; tags: N-terminal GST; dsDNA, one strand shown
# T7 sequence: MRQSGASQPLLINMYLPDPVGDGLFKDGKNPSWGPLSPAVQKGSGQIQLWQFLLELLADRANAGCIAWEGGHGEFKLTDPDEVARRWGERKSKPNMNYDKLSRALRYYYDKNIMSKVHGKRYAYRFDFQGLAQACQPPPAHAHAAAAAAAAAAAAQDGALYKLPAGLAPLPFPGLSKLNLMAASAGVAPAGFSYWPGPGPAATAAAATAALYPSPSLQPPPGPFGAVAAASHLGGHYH
# In short: as §1
# ETV5 = ETV5 (Homo sapiens, UniProt P41161 1-510); settings: protein: recombinant; tags: N-terminal GST; dsDNA, one strand shown
# Sequence of ETV5 (P41161 whole entry): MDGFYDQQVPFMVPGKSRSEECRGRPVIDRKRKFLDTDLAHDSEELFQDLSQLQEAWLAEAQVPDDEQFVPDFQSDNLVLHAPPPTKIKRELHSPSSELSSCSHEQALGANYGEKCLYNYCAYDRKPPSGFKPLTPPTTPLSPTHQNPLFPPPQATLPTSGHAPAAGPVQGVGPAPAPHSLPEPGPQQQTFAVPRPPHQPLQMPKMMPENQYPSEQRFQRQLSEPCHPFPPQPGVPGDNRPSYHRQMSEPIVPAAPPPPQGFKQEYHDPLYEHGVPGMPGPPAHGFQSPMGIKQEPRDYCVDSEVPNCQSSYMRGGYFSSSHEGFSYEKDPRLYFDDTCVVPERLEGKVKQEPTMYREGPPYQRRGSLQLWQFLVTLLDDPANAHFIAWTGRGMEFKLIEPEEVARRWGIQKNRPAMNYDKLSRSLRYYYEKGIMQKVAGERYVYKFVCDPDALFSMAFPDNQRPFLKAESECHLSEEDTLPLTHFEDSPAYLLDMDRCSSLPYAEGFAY
# In short: as §1
# HSF1 = HSF1 (Homo sapiens, UniProt Q00613 1-529); settings: protein: recombinant; tags: N-terminal GST; chain copies: 3; dsDNA, one strand shown
# Sequence of HSF1 (Q00613 whole entry): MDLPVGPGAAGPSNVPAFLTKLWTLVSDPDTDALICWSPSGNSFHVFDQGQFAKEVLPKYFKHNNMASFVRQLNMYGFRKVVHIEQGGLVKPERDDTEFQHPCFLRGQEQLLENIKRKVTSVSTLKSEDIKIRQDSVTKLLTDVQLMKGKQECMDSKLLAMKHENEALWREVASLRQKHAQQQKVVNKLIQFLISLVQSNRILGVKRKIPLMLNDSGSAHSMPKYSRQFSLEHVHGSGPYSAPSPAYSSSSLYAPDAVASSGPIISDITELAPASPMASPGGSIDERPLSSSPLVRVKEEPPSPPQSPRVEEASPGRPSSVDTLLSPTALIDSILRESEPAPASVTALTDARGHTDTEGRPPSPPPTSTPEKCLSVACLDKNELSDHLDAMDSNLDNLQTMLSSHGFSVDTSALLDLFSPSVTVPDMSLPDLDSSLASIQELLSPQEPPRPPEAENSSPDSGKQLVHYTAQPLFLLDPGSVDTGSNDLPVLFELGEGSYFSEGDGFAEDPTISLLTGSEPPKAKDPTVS
# In short: as §1
# SPIC = biological target: T8, SPIC (Homo sapiens, UniProt Q8N5J4 1-248); settings: protein: recombinant; tags: N-terminal GST; dsDNA, one strand shown
# T8 sequence: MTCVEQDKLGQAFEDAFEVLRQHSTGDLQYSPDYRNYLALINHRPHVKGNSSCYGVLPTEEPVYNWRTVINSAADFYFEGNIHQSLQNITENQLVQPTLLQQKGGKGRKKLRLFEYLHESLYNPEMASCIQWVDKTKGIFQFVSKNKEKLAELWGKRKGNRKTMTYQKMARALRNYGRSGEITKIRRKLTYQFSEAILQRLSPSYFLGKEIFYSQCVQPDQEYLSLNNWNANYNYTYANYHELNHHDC
# In short: as §1
# ELF4 = ELF4 (Homo sapiens, UniProt Q99607 1-663); settings: protein: recombinant; tags: N-terminal GST; dsDNA, one strand shown
# Sequence of ELF4 (Q99607 whole entry): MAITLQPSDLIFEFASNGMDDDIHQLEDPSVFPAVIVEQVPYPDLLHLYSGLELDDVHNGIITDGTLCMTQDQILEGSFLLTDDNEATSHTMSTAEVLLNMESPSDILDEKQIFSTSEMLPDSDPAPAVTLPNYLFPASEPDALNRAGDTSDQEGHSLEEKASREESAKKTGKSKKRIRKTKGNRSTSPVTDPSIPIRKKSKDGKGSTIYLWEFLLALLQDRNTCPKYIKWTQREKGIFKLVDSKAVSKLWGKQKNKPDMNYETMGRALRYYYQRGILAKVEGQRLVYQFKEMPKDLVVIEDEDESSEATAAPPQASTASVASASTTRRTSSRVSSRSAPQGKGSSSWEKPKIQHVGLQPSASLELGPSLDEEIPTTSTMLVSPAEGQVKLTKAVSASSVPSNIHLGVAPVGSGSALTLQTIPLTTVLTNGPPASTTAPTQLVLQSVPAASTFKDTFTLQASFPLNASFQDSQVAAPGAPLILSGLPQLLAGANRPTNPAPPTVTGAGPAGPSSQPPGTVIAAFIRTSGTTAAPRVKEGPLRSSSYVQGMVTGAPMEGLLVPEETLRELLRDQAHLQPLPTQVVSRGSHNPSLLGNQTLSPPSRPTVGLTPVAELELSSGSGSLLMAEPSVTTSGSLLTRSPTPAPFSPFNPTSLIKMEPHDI
# In short: as §1
# ELK4 = biological target: T9, ELK4 (Homo sapiens, UniProt P28324-2 1-405); settings: protein: recombinant; tags: N-terminal GST; dsDNA, one strand shown
# T9 sequence: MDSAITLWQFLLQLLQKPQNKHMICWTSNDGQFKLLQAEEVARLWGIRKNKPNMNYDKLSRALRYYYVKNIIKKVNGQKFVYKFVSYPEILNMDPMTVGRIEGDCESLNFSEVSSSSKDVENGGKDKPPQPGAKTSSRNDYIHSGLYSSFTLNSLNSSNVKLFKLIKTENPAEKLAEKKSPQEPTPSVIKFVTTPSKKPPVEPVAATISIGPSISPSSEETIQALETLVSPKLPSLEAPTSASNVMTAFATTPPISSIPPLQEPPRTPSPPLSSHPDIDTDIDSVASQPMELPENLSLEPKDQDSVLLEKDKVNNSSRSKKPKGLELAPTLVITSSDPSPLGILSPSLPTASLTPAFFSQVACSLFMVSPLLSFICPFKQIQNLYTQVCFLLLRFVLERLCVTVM
# In short: as §1
# ETV2 = biological target: T10, ETV2 (Homo sapiens, UniProt O00321 1-342); settings: protein: recombinant; tags: N-terminal GST; dsDNA, one strand shown
# T10 sequence: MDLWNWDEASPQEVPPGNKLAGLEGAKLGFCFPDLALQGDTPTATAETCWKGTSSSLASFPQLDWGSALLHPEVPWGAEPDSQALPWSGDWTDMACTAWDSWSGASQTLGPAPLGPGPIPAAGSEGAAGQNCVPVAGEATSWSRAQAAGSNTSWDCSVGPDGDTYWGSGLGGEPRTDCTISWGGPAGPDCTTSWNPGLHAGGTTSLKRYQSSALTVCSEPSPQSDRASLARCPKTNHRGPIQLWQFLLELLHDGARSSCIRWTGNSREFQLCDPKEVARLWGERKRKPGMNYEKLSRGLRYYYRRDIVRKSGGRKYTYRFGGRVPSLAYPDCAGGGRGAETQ
# In short: as §1
# ELF3 = biological target: T11, ELF3 (Homo sapiens, UniProt P78545 1-371); settings: protein: recombinant; tags: N-terminal GST; dsDNA, one strand shown
# T11 sequence: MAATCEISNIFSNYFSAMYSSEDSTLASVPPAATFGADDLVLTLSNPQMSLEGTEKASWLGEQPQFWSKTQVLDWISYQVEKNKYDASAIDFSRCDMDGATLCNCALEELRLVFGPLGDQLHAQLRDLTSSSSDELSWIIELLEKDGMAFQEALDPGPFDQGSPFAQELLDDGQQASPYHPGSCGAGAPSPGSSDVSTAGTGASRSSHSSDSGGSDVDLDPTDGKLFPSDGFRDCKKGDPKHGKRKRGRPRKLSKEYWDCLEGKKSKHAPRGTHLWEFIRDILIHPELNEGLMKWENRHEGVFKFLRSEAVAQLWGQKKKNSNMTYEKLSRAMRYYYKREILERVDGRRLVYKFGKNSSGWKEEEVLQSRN
# In short: as §1
# CRX = CRX (Homo sapiens, UniProt O43186 1-299); settings: protein: recombinant; tags: N-terminal GST; dsDNA, one strand shown
# Sequence of CRX (O43186 whole entry): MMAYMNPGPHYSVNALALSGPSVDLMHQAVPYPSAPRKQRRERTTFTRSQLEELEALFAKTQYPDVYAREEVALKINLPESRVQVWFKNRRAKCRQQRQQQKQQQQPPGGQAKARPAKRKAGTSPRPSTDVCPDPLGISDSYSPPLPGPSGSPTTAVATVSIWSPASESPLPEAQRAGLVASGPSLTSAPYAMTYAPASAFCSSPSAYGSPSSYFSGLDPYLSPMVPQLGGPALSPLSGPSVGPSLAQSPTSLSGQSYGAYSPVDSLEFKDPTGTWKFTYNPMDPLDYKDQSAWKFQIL
# In short: as §1
# ETV1 = ETV1 (Homo sapiens, UniProt P50549 1-477); settings: protein: recombinant; tags: N-terminal GST; dsDNA, one strand shown
# Sequence of ETV1 (P50549 whole entry): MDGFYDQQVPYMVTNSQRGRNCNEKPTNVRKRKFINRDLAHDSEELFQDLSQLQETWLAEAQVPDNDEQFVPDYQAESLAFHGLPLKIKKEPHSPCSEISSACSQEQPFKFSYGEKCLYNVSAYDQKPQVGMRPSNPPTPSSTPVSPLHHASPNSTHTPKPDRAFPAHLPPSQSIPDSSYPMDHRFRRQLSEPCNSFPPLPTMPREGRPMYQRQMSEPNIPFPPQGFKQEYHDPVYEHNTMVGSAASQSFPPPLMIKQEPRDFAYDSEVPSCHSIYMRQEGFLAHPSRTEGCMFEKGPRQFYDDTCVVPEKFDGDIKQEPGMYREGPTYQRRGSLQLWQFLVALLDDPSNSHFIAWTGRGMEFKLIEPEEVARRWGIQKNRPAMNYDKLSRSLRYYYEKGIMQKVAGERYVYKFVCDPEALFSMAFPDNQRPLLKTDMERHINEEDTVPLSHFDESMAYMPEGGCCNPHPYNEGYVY
# In short: as §1
sequence,measurement,setting,value
AATACA,binding signal,FLI1,"1.28 fold enrichment (6-mer frequency, TF over GST control)"
same,binding signal,ELK1,"1.3 fold enrichment (6-mer frequency, TF over GST control)"
same,binding signal,GABPA,"1.38 fold enrichment (6-mer frequency, TF over GST control)"
same,binding signal,ERG,"1.33 fold enrichment (6-mer frequency, TF over GST control)"
same,binding signal,ELF1,"1.35 fold enrichment (6-mer frequency, TF over GST control)"
same,binding signal,EHF,"1.3 fold enrichment (6-mer frequency, TF over GST control)"
same,binding signal,SPI1,"1.28 fold enrichment (6-mer frequency, TF over GST control)"
same,binding signal,SPIB,"1.31 fold enrichment (6-mer frequency, TF over GST control)"
same,binding signal,ELK3,"1.27 fold enrichment (6-mer frequency, TF over GST control)"
same,binding signal,FEV,"1.38 fold enrichment (6-mer frequency, TF over GST control)"
same,binding signal,ETV5,"1.33 fold enrichment (6-mer frequency, TF over GST control)"
same,binding signal,HSF1,"1.25 fold enrichment (6-mer frequency, TF over GST control)"
same,binding signal,SPIC,"1.21 fold enrichment (6-mer frequency, TF over GST control)"
same,binding signal,ELF4,"1.3 fold enrichment (6-mer frequency, TF over GST control)"
same,binding signal,ELK4,"1.29 fold enrichment (6-mer frequency, TF over GST control)"
same,binding signal,ETV2,"1.45 fold enrichment (6-mer frequency, TF over GST control)"
same,binding signal,ELF3,"1.18 fold enrichment (6-mer frequency, TF over GST control)"
same,binding signal,CRX,"1.33 fold enrichment (6-mer frequency, TF over GST control)"
same,binding signal,ETV1,"1.31 fold enrichment (6-mer frequency, TF over GST control)"
